Rab9 prom act = qHTS Assay for Rab9 Promoter Activators; Huh7 Rab9 promoter-luciferase reporter, luminescence, 24 h; Potency, µM (top dose mostly 9.22 µM), inactives show at the highest dose activation, negative = inhibition, most hits filed as activators; 320,000 compounds, 2.8% hits; further: % of control where 0% means no effect; nearly all actives have a fitted effect of over 60% in size
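Huh7 reporter line, Rab9 promoter upstream of luciferase. Compound exposure 24 h at 37 °C in reduced-serum medium with 10% FBS. Read-out: luminescence.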
NPC1 prom act = qHTS Assay for NPC1 Promoter Activators; Huh7 NPC1 promoter luciferase reporter, 24 h; Potency, µM (doses to about 9.22 µM), inactives show top-dose activation, actives largely listed as activators; 320,000 compounds, 2.4% hits; AID 485313, 2010; further: % of control where 0% means no effect; nearly all actives have a fitted effect of over 60% in size
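Cells: Huh7 expressing luciferase under the NPC1 promoter, 1500/well. Seeded 2 h, compound added, incubated 24 h at 37 °C. Luciferase reagent, 10 min ambient, then luminescence.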
FLuc counter = qHTS profiling assay for firefly luciferase inhibitor/activator using purifed enzyme and Km concentrations of substrates (counterscreen for miR-21 project); 360,000 compounds, 6.9% hits; Potency, µM (top dose mostly 57.5 µM), for the others: at the highest dose activity change, negative = inhibition, most hits filed as inhibitors; Luciferin 4-monooxygenase (Photinus pyralis), P08659; purified FLuc, Km substrates, luminescence inhibition; AID 588342, 2011;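 further: plate controls were vehicle for no effect and reference inhibitor for full effect; nearly all actives have a fitted effect of over 55% in size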
Target sequence (P08659 whole entry, looked up): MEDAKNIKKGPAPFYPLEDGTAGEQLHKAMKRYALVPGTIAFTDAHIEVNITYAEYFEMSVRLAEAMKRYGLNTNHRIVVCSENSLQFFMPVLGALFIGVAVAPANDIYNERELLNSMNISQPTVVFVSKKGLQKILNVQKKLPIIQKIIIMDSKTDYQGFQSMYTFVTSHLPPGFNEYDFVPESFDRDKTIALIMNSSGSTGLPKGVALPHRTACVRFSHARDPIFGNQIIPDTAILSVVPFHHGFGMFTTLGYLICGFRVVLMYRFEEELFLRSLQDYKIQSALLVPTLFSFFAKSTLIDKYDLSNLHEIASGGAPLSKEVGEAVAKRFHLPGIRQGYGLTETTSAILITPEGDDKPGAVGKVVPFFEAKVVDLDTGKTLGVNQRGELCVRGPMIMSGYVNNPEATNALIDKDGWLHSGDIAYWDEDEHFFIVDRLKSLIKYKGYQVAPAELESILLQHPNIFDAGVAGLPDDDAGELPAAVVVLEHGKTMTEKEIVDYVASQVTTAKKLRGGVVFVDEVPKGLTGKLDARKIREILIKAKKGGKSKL
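Purified P. pyralis luciferase (10nM final) with 10uM D-luciferin and 10uM ATP (Km levels) in 50mM Tris acetate pH 7.5, 10mM Mg acetate, 0.01% Tween-20, 0.05% BSA; qHTS 6-point titration, ~60 µM downward; luminescence read.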
p53 reactivator = qHTS assay for re-activators of p53 using a Luc reporter; H1299 p53-A138V BP100-luciferase reporter, luminescence, 24 h; Potency, µM (titrated, usually from 92.2 µM), for the others: top-dose activity change, positive = activation, hits mostly activators; 320,000 compounds, 0.063% hits; further: % of control where 0% means no effect; nearly all actives have a fitted effect of over 45% in size
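H1299 (p53-null), stable ts p53-A138V + BP100-Luc; 1000 cells/well, Opti-MEM/10% FBS; cpd 4 pt, 1:5; 24 h, 37 deg C, 5% CO2; detection reagent 10 min RT; luminescence.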
SMN2 splice up = qHTS Assay for Enhancers of SMN2 Splice Variant Expression; HEK293 SMN2-luciferase splicing reporter, luminescence, 30-36 h; Potency, µM (titrated, usually from 46.1 µM), for the others: top-dose activity change, positive = activation, actives largely listed as activators; 210,000 compounds, 2.8% hits; AID 1458, 2008; further: % of control where 0% means no effect; nearly all actives have a fitted effect of over 55% in size
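HEK293 cells carry an SMN2 […]–luciferase reporter in which exon 7 inclusion puts luciferase in frame. Cells were plated 10-12 h before compound addition, then incubated 30-36 h at 37C. ONE-Glo luminescence was read; sodium butyrate at 4.5 mM final served as control.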
ELG1 genotoxic = qHTS screen for small molecules that induce genotoxicity in human embryonic kidney (HEK293T) cells expressing luciferase-tagged ELG1. HEK293T ELG1-luciferase reporter, luminescence, 16 h. Potency, µM (highest dose often 46 µM), without a hit: at the highest dose activity change, positive = activation, usual class: activators. 330,000 compounds, 1.3% hits; further: % of control where 0% means no effect; nearly all actives have a fitted effect of over 60% in size
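DMSO vehicle served as control against compound-treated ELG1-luciferase HEK293T cells; exposure lasted 16 hr at 37 °C and 5% CO2, followed by ONE-Glo luminescence detection after 30 min.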
* = called active by the depositor; ? = inconclusive; · = no result shown. Compounds with a hit are over-represented: about 7.4% of the library has one in this group of screens. The call rests on the fitted dose curve; in most records, active means well fitted curve in the direction sought with a large enough effect; inconclusive means small, poorly fitted or top-dose-only effect, or another doubt; inactive means no such curve, though single readings can be large; an effect the other way counts as inactive or inconclusive. Potency means the concentration at half of the fitted maximal effect.

SMILES | Rab9 prom act | NPC1 prom act | FLuc counter | p53 reactivator | SMN2 splice up | ELG1 genotoxic
CC(=O)c1c(C)[nH]c(C(=O)OCC(=O)NCCc2ccc(F)cc2)c1C | 3% | -3% | 1% | -8% | -19% | -5%
CCn1c(=O)cc(SCC(=O)N2CCN(C)CC2)c2ccccc21 | 2% | -1% | 1% | 0% | ? | ?
Cc1ccc(Cl)cc1-n1c(=O)c2sc3ccccc3c2n(CC(=O)NC2CCCC2)c1=O | · | · | 4% | · | 1% | ·
COc1ccc(-c2oc3cccnc3c2/C=C/c2ccc(OC)c(OC)c2)cc1 | 3% | 2% | 7.6µM* | · | · | 2%
CCNC(=O)COC(=O)c1cc(-c2ccc(OC)cc2)nc2ccccc12 | 18% | 13% | 5.4µM* | 3% | -1% | 7%
O=C(CSc1nnc2ccccn12)N1CCc2ccccc21 | 3.2µM* | 2.8µM* | 13µM* | ? | 13µM* | ?
CCOc1ccc(NC(=O)N2CCC(c3ccc(C)cc3)C2)cc1 (stereo not given) | -1% | 14% | -7% | 7% | -6% | 5%
O=C(CS(=O)(=O)c1nc(-c2ccc(Cl)cc2)cn1-c1ccccc1)Nc1ccc(F)cc1F | · | · | 21µM* | · | 14µM* | ·
C#CCN1C(=O)S/C(=C/C=C/c2ccc(N(C)C)cc2)C1=O | 2µM* | 3.2µM* | 2.7µM* | ? | 7.1µM* | 9.2µM*
CN(C)/N=C/c1ccc(OS(=O)(=O)c2ccccc2)cc1 | 2.8µM* | 3.5µM* | 21µM* | 24% | · | 8.2µM*
CC1=NN(C(N)=S)C(=O)C1N=Nc1ccc([N+](=O)[O-])cc1 (stereo not given) | ? | ? | 3.4µM* | 9% | · | ?
COc1ccc(-n2nnc3c(SCC(=O)NCc4ccco4)ncnc32)cc1 | -10% | -4% | 9.5µM* | ? | -12% | 5%
CCOc1ncccc1C(=O)Nc1cc2c(cc1Br)OCCO2 | · | · | · | ? | · | 3%
COc1ccc2cc(CCC(C)=O)ccc2c1 | ? | ? | ? | · | 13µM* | ·
O=C(Nc1ccc(-c2nc3ncccc3o2)cc1)c1ccco1 | 1.6µM* | 2.5µM* | 8.5µM* | 27% | ? | ?
COc1ccc(S(=O)(=O)c2ccc(OC)cc2)cc1 | -5% | -3% | 0% | -4% | -12% | 4%
Cc1cccc(C(=O)Nc2cccc(C(=O)N/N=C/c3ccncc3)c2)c1 | 1% | 1% | ? | -4% | ? | -3%
Cc1cccc(/C=C/c2nc3ccccc3c(=O)[nH]2)c1 | ? | ? | 1.1µM* | 4% | 4.5µM* | 8.2µM*
COc1cccc(NC(=O)Nc2cc(C)ccc2F)c1 | 20% | 29% | 24µM* | 11% | 22% | 7%
O=C(Nc1nc2ccccc2[nH]1)c1cc(F)cc(F)c1 | 0.63µM* | 1.8µM* | 2.7µM* | ? | · | ?
CCOC(=O)c1sc(-c2cccs2)nc1C | 28% | 10% | 17µM* | 11% | 17% | 1%
O=C1c2ccccc2CCC1CNCCc1ccc(O)cc1 (stereo not given) | · | · | · | · | -80% | ·
CC(=O)NS(=O)(=O)c1ccc(NC(=O)c2ccc(Br)o2)cc1 | 0% | 2% | 5% | 3% | 7% | 1%
O=C(Nc1scc(-c2ccc(F)cc2)c1C(=O)O)c1ccco1 | 24% | 26% | 17µM* | 27% | ? | ?
O=C(c1cccs1)N1CCC(c2ccccc2)C1 (stereo not given) | 2.8µM* | 3.2µM* | 21µM* | ? | 16µM* | 18µM*
